# Results filed as inconclusive are left out. The source made the active and inactive calls. Rule for the calls, unless noted: active = hit-call score of the fitted dose curve at least 0.9, where 1 is the maximum; inconclusive = response in the unintended direction; inactive = score below 0.9.
# How the values were obtained:
# [1] = biological target: Cellular tumor antigen p53 (Homo sapiens) (UniProt P04637); test: TOX21_p53_BLA_p2_ratio: Tox21 HCT-116 p53 Agonism Beta-lactamase Assay, Ratio, Phase 2 (AID 2283592)
# Outline: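 An inducible beta-lactamase reporter in HCT116 cells signals p53 pathway activation. After 16 h chemical exposure at 37C, cells load CCF4-AM substrate for 2 h at room temperature; activity is the cleaved/uncleaved emission ratio relative to DMSO.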
# [2] = biological target: Cellular tumor antigen p53 (Homo sapiens) (UniProt P04637); test: TOX21_p53_BLA_p5_ratio: Tox21 HCT-116 p53 Agonism Beta-lactamase Assay, Ratio, Phase 5 (AID 2283599)
# Outline: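 Beta-lactamase reporter ratio (blue 460 nm over green 530 nm, 405 nm excitation) after 2 h CCF4-AM loading, in HCT-116 cells exposed 16 h at 37 C to compounds pinned at 217-fold dilution. Increases relative to DMSO baseline scored.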
# [3] = TOX21_p53_BLA_p5_viability: Viability Assessment in the Tox21 HCT-116 p53 Agonism Beta-lactamase Assay, Phase 5 (AID 2283600)
# Outline: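 Counter-readout for cytotoxicity: ATP-dependent luminescence from CellTiter-Glo, read in the beta-lactamase wells after 30 min at RT, following a 16 h compound exposure at 37C.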
# [4] = biological target: Cellular tumor antigen p53 (Homo sapiens) (UniProt P04637); test: TOX21_p53_BLA_p4_ratio: Tox21 HCT-116 p53 Agonism Beta-lactamase Assay, Ratio, Phase 4 (AID 2283601)
# Outline: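 Signal is the blue/green (460nm/530nm) ratio of cleaved versus uncleaved CCF4-AM substrate, read after 2 h substrate loading. Cells were HCT116 carrying the p53-responsive beta-lactamase reporter, dosed 16 h at 37C, 5% CO2; CellTiter-Glo measured in parallel.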
# [5] = ACEA_ER_AUC_viability: ACEA Biosciences xCELLigence Real-Time Cell Analysis on Estrogen Receptor Agonism for Viability (AID 2283782);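 note: continuous compound exposure with impedance area under curve over 80 h; hit means loss of impedance signal meaning reduced cell growth or viability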
# Outline: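 T-47D; phenol red-free RPMI1640 + 10% CS-FBS; 8 conc., 1:4 serial, max 100 uM final, ≤0.5% DMSO; n = 2; continuous exposure; impedance monitored to 80 h post-dose; AUC vs DMSO.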
# [6] = STM_H9_OrnCyssISnorm_ratio: Stemina devTOX quickPredict H9 human embryonic stem cell (hESC)-based Assay for Ornithine (ORN):Cystine (CYSS) Ratio (AID 2283714)
# Outline: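 Steps: H9 hESCs in pluripotent state dosed 72h, medium plus compound renewed every 24h; conditioned medium from the final 24h deproteinized in 40% acetonitrile; ORN and CYSS quantified by UPLC-HRMS with C13 spike-ins; ratio relative to vehicle.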
# [7] = CCTE_Harrill_HTTr_Viability_MCF7: CCTE's 6-hour Cell Viability Assessment for the High-Throughput Transcriptomics (HTTr) Platform, in MCF-7 cells cultured in DMEM + 10% fetal bovine serum, Harrill Lab (AID 2284010; active = hit-call score of the fitted dose curve at least 0.9, where 1 is the maximum; inactive = score below 0.9)
# Outline: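 Cells were dosed with chemicals in an eight-point dilution series, imaged 6 hours later for propidium iodide uptake, and the endpoint was analyzed by bidirectional fitting against DMSO as negative control.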
# [8] = CCTE_Harrill_HTTr_CellCount_MCF7: CCTE's Cell Proliferation Assessment for the High-Throughput Transcriptomics (HTTr) Platform, Harrill Lab (AID 2284012);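 note: count of Hoechst-stained nuclei per well by high-content imaging in MCF-7 cells; cells exposed to compound for six hours; intended direction is loss of nuclei count meaning fewer cells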
# Outline: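 Chemicals in eight-point dilution series are added to MCF-7 cells for six hours, nuclei are stained with Hoechst and imaged, and per-well nuclei counts are fitted in both directions relative to DMSO controls.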
# [9] = TOX21_p53_BLA_p3_viability: Viability Assessment in the Tox21 HCT-116 p53 Agonism Beta-lactamase Assay, Phase 3 (AID 2283593);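 note: cells exposed to compound for 16 h before reading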
# Outline: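 Cellular ATP was quantified by CellTiter-Glo luminescence, read after 30 min at room temperature. Beforehand, HCT116 cells (4000/well) received compound 5 h post-seeding, 217-fold diluted from DMSO, then incubated 16 h at 37C.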
# [10] = biological target: Cellular tumor antigen p53 (Homo sapiens) (UniProt P04637); test: TOX21_p53_BLA_p3_ratio: Tox21 HCT-116 p53 Agonism Beta-lactamase Assay, Ratio, Phase 3 (AID 2283596)
# Outline: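 HCT116 p53-bla cells (4000/well) given compound in DMSO (217-fold dilution) after 5 h, incubated 16 h at 37C. CCF4-AM substrate 2 h at room temperature; 460/530 nm emission ratio, gain fitted against DMSO.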
# [11] = TOX21_p53_BLA_p4_viability: Viability Assessment in the Tox21 HCT-116 p53 Agonism Beta-lactamase Assay, Phase 4 (AID 2283597);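 note: hits lower the luminescence signal meaning cytotoxicity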
# Outline: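 Compound exposure of HCT116 cells lasts 16 h at 37C, 5% CO2, with DMSO stocks diluted 217-fold. Cellular ATP is then quantified by CellTiter-Glo luminescence after 30 min at room temperature.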
# Chain of Cellular tumor antigen p53 (Homo sapiens) (P04637 whole entry, looked up): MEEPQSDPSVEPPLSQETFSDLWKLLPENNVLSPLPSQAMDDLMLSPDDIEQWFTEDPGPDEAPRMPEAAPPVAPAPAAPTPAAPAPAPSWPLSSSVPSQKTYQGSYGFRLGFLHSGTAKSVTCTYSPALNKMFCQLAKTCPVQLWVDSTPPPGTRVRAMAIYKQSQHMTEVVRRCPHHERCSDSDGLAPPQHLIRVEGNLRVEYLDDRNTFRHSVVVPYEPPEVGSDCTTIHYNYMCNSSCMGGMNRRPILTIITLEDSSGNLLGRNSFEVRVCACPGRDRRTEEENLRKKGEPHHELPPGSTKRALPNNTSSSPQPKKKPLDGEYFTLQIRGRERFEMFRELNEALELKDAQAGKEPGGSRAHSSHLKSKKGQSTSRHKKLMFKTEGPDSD
structure (smiles),measurement,setting,value
CN1C(=O)c2ccc([N+](=O)[O-])cc2C1=O,outcome,[1],inactive
same,outcome,[2],inactive
same,outcome,[3],inactive
same,outcome,[4],inactive
COC(=O)NCCC[Si](OC)(OC)OC,outcome,[1],inactive
same,outcome,[3],inactive
CC1COc2c(N3CCN(C)CC3)c(F)cc3c(=O)c(C(=O)O)cn1c23 (stereo not drawn),outcome,[1],inactive
same,outcome,[2],inactive
same,outcome,[4],inactive
C=CC(=O)OCCOCCOCCOCCOC(=O)C=C,outcome,[1],inactive
same,outcome,[2],inactive
same,outcome,[4],inactive
N[C@@H](CS)C(=O)O,outcome,[1],inactive
same,outcome,[3],inactive
O=C(CS(=O)Cc1ccco1)NC/C=C\COc1cc(CN2CCCCC2)ccn1 (stereo not drawn),outcome,[1],inactive
same,outcome,[2],inactive
same,outcome,[4],inactive
COCCOC(=O)CC#N,outcome,[1],inactive
same,outcome,[2],inactive
same,outcome,[3],inactive
same,outcome,[4],inactive
same,AC50,[5],50 µM (active)
C=CCCCCCCCC,outcome,[1],inactive
same,outcome,[3],inactive
same,outcome,[4],inactive
Cc1ccccc1OCC(O)CNCCOc1ccc(C(N)=O)cc1 (stereo not drawn),outcome,[1],inactive
same,outcome,[2],inactive
same,outcome,[4],inactive
S=C=Nc1ccc(N=C=S)cc1,outcome,[1],inactive
same,outcome,[3],inactive
same,outcome,[4],inactive
c1ccc2c(c1)Sc1ccccc1N2CCN1CCCC1,outcome,[1],inactive
same,outcome,[2],inactive
same,outcome,[4],inactive
CC(C)(CCC(=O)O)C(=O)O,outcome,[1],inactive
same,outcome,[3],inactive
same,outcome,[4],inactive
Cc1ccc2ccccc2c1[N+](=O)[O-],outcome,[1],inactive
same,outcome,[2],inactive
same,outcome,[4],inactive
Cc1ncc(COP(=O)(O)O)c(CN)c1O,outcome,[1],inactive
same,outcome,[2],inactive
same,outcome,[3],inactive
same,outcome,[4],inactive
Cc1ccco1,outcome,[1],inactive
same,outcome,[2],inactive
same,outcome,[4],inactive
Cc1nc2ccc(Cl)cc2[nH]1,outcome,[1],inactive
same,outcome,[2],inactive
same,outcome,[4],inactive
O=Cc1ccc(C(=O)O)cc1,outcome,[1],inactive
same,outcome,[3],inactive
same,outcome,[4],inactive
CCCCCCCCCCCCCCC1CO1 (stereo not drawn),outcome,[1],inactive
same,outcome,[2],inactive
same,outcome,[4],inactive
O=C(NCCc1c[nH]c2ccccc12)c1cccnc1,outcome,[1],inactive
same,outcome,[2],inactive
same,outcome,[3],inactive
same,outcome,[4],inactive
Cc1cccc(C)c1NC(=O)CN1CCCCCC1,outcome,[1],inactive
same,outcome,[3],inactive
same,outcome,[4],inactive
CN(C)C=Nc1c(I)cc(I)c(CCC(=O)O)c1I,outcome,[1],inactive
same,outcome,[3],inactive
CC(C)(C)NCC(O)COc1cccc2c1C[C@H](O)[C@H](O)C2 (stereo partly drawn),outcome,[1],inactive
same,outcome,[2],inactive
same,outcome,[4],inactive
CCCCCCCCCCCCCCCCN(C)C,outcome,[1],inactive
same,outcome,[3],inactive
same,outcome,[4],inactive
O=[N+]([O-])c1c(Cl)cc(Cl)cc1Cl,outcome,[1],inactive
same,outcome,[3],inactive
C=CC(C)(O)CC/C=C(/C)CCC=C(C)C (stereo not drawn),outcome,[1],inactive
same,outcome,[3],inactive
NC1[C@H]2CN(c3nc4c(cc3F)c(=O)c(C(=O)O)cn4-c3ccc(F)cc3F)C[C@@H]12 (stereo partly drawn),AC50,[1],30.4 µM (active)
same,outcome,[2],inactive
same,outcome,[4],inactive
Cc1ccc2cccnc2c1,outcome,[1],inactive
same,outcome,[2],inactive
same,outcome,[3],inactive
same,outcome,[4],inactive
Cc1cccc(C(=O)O)c1[N+](=O)[O-],outcome,[1],inactive
same,outcome,[2],inactive
same,outcome,[4],inactive
CCCCCCCCCCCCCCCC/C=C/C1CC(=O)OC1=O (stereo not drawn),outcome,[1],inactive
same,outcome,[2],inactive
same,outcome,[4],inactive
NC(=O)c1ccc[n+]([C@@H]2O[C@H](COP(=O)([O-])OP(=O)(O)OC[C@H]3O[C@@H](n4cnc5c(N)ncnc54)[C@H](O)[C@@H]3O)[C@@H](O)[C@H]2O)c1,outcome,[1],inactive
same,outcome,[2],inactive
same,outcome,[4],inactive
C=C(C)C(=O)NCCC[N+](C)(C)C,outcome,[1],inactive
same,outcome,[2],inactive
same,outcome,[3],inactive
same,outcome,[4],inactive
O=C(O)c1cc2cc(Cc3cccnc3)ccc2o1,outcome,[1],inactive
same,outcome,[3],inactive
same,outcome,[4],inactive
O=C(c1ccccc1)C1(O)CCCCC1,outcome,[1],inactive
same,outcome,[2],inactive
same,outcome,[4],inactive
same,outcome,[6],inactive
same,outcome,[7],inactive
same,outcome,[8],inactive
CN1CCC(=C2c3ccccc3CC(=O)c3sccc32)CC1,outcome,[1],inactive
same,outcome,[4],inactive
CCN1CCN(C(=O)N[C@@H](C(=O)N[C@@H]2C(=O)N3C(C(=O)O)=C(CSc4nnnn4C)CS[C@H]23)c2ccc(O)cc2)C(=O)C1=O,outcome,[1],inactive
same,outcome,[4],inactive
CC(C(=O)O)c1ccc2c(c1)Cc1cccnc1O2 (stereo not drawn),outcome,[9],inactive
same,outcome,[10],inactive
same,outcome,[11],inactive
same,outcome,[2],inactive
same,outcome,[3],inactive
CC(=O)OCC(C)C,outcome,[9],inactive
same,outcome,[10],inactive
CCCN(CCC)C(=O)C(CCC(=O)O)NC(=O)c1ccccc1 (stereo not drawn),outcome,[1],inactive
same,outcome,[4],inactive
O=C(O)CC/C=C\CC[C@@H]1[C@@H](N2CCCCC2)[C@@H](O)C[C@@H]1OCc1ccc(-c2ccccc2)cc1,outcome,[9],inactive
same,outcome,[10],inactive
COC(=O)NN,outcome,[9],inactive
same,outcome,[10],inactive
same,outcome,[11],inactive
same,outcome,[2],inactive
same,outcome,[3],inactive
Cc1cc(OI)c(C(C)C)cc1-c1cc(C(C)C)c(OI)cc1C,outcome,[1],inactive
same,outcome,[4],inactive
CCCOC(=O)c1ccc(N)cc1,outcome,[1],inactive
same,outcome,[4],inactive
c1cnc2cc3c(cc2n1)C1CNCC3C1,outcome,[1],inactive
same,outcome,[4],inactive
C=C(C)C(=O)OCCCCCCCC(C)C,outcome,[9],inactive
same,outcome,[10],inactive
same,outcome,[11],inactive
same,outcome,[2],inactive
same,outcome,[3],inactive
CC1(C)CC(O)CC(C)(C)N1,outcome,[1],inactive
same,outcome,[4],inactive
CC1(C)OC[C@@H](COC(=O)CCc2ccc(OC[C@@H](O)CNCCNC(=O)N3CCOCC3)cc2)O1,outcome,[9],inactive
same,outcome,[10],inactive
same,outcome,[11],inactive
same,outcome,[2],inactive
same,outcome,[3],inactive
same,outcome,[4],inactive

# Source: PubChem BioAssay (EPA / NIEHS)
